About 55 (4%) of roughly 1,400 compounds were called active. These entries were drawn from the full list. Entries with a potency or affinity are not part of this list. Unmarked numbers belong to inactive results. The rule behind the calls is not given here.

Results on 43 compounds are retold here after PubChem BioAssay AID687028 (Broad Institute, 2013).

The assay is described as follows: A549 cell toxicity, dose response, cytotoxicity control, plate reader, cherry-pick samples (AID 687028).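 Note: cells incubated with compound for three days before reading.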 The settings on record: series mostly up to 19.5 µM; activity change, negative = toxicity: at the top concentration.
For `CC(C)c1ccc(NC(=O)[C@H](NC(=O)[C@@H]2Cc3ccccc3CN2)c2ccccc2)cc1`, the “activity change, negative = toxicity” value was 3.25%.
Regarding `COc1ccc(S(=O)(=O)N2CCC(C(=O)N[C@H](C(=O)NCc3ccccc3)C(C)C)CC2)cc1`, the “activity change, negative = toxicity” value is -1.57%.
Turning to `COc1ccc2c(C)c(CCC(=O)NC3CC3)c(=O)oc2c1C`, the “activity change, negative = toxicity” value was 4.32%.
Regarding `C[C@@H]1CN([C@H](C)CO)C(=O)Cc2cc(NC(=O)C3CC3)ccc2O[C@H]1CN(C)C(=O)Nc1ccccc1`, the “activity change, negative = toxicity” value is 6.32% [at 21 µM].
As for `CCc1nnc(N2C(=O)c3ccccc3C2(O)c2ccccc2)s1` (stereo not drawn), the “activity change, negative = toxicity” value is 0.278%.
Regarding `O=C(O)CCCCCCCCc1cn(CCc2c[nH]c3ccccc23)nn1`, the “activity change, negative = toxicity” value is 1.36%.
The figure for `CCN1C(=NCCc2c[nH]c3ccccc23)N[C@@H](c2ccccc2)[C@H](C(=O)OC)[C@H]1C` is 3.65%.
Consider `CCOc1ccc2[nH]c3ncccc3c(=O)c2c1`, for which the “activity change, negative = toxicity” value was 10.9%.
Turning to `C[C@@H]1CCCCO[C@@H](CN(C)C(=O)C2CCCCC2)[C@H](C)CN([C@H](C)CO)C(=O)c2cc(NC(=O)c3ccncc3)ccc2O1`, the “activity change, negative = toxicity” value was 3.35%.
For `C[C@@H]1CCCCO[C@@H](CN(C)S(=O)(=O)c2ccc(F)cc2)[C@@H](C)CN([C@@H](C)CO)C(=O)c2cc(NC(=O)c3ccccc3)ccc2O1`, the “activity change, negative = toxicity” value was -0.972%.
The figure for `O=C1Nc2ccccc2C(=O)N(C2CCCC2)C1C(=O)NC1CC1` (stereo not drawn) is 2.89%; for `COc1cc(OC)cc(C(=O)Nc2ccc3nc4n(c(=O)c3c2)CCCC4)c1` it is 4.55%; for `CC(C)(C)NC(=O)c1cccc(NC(=O)c2ccc3c(c2)C(=O)N(C(C)(C)C)C3=O)c1` it is 7.87%.
`O=C(c1ccccc1Cc1ccccc1)N1CCN(S(=O)(=O)c2ccccc2)CC1`: the “activity change, negative = toxicity” value is -0.548%.
Turning to `Cc1cc2oc(=O)cc(Cn3ccnc3)c2cc1Cl`, the “activity change, negative = toxicity” value was 5.68%.
In the case of `COc1ccc2c3c([nH]c2c1)[C@H](CO)N(C(C)=O)CC31CN(C(=O)c2cccc(F)c2)C1`, the “activity change, negative = toxicity” value was 1.32%.
`COc1ccc2c3c([nH]c2c1)[C@H](CO)N(C(=O)Nc1cccc(F)c1)CC31CN(S(=O)(=O)c2ccccc2)C1`: the “activity change, negative = toxicity” value was -22.3%.
The figure for `O=S(=O)(c1cccs1)N1CCN(c2ccnc3cc(Cl)ccc23)CC1` is 1.26%; for `CN(C[C@H](Cc1ccccc1)N(C[C@@H](CC1CCCCC1)N(CCc1ccccc1)N=O)N=O)N=O` it is 5.21%.
Turning to `CCCCCC(=O)N1C[C@@H](O)[C@H](n2cc(COC(=O)c3ccccc3)nn2)C[C@@H]1c1ccc(C)cc1`, the “activity change, negative = toxicity” value was 2.72%.
For `O=C(C1CCCCC1)N1C[C@H](O)[C@@H](n2cc(C3CC3)nn2)C[C@@H]1c1ccccc1`, the “activity change, negative = toxicity” value was 2.27%.
The figure for `Cc1noc(C)c1NC(=O)Nc1ccc2c(c1)C(=O)N([C@@H](C)CO)C[C@@H](C)[C@@H](CN(C)C)OCCCC[C@@H](C)O2` is 6.53%.
Take `CCOC(=O)N1CCC(NCCNC(=O)c2ccc(F)c(F)c2)CC1`: the “activity change, negative = toxicity” value is 3.93%.
For `C[C@H](NC(=O)C1CCN(S(=O)(=O)c2ccccc2)CC1)C(=O)NCc1cccnc1`, the “activity change, negative = toxicity” value was 0.309%.
With `COc1ccc(CN2CCC(C(=O)NC(c3ccc4c(c3)OCO4)c3ccccn3)CC2)cc1` (stereo not drawn), the “activity change, negative = toxicity” value was -3.27%.
For the compound `COc1ccc(C2NC(=O)NC(C)=C2C(=O)Nc2cccc(C)c2C)cc1` (stereo not drawn), the “activity change, negative = toxicity” value is 1.37%.
As to `CCN(C[C@H]1N[C@@](C)(C(=O)OC)[C@H]2C(=O)N(C)C(=O)[C@@H]12)S(=O)(=O)c1ccc(-c2ccccc2)cc1`, the “activity change, negative = toxicity” value was 0.033%.
As for `CC(C)CCNC(=O)C1CC(c2ccccc2C(F)(F)F)=NO1` (stereo not drawn), the “activity change, negative = toxicity” value is -2.08%.
The figure for `Cc1cccc(N(CC(=O)NC2CC2)S(=O)(=O)c2ccc(Cl)cc2)c1` is 1.14%; for `COc1ccc2c3c([nH]c2c1)[C@@H](CO)N(Cc1ccc(F)cc1)CC31CN(C(=O)NC(C)C)C1` it is -0.014% [at 21 µM].
As for `Cn1cc(CC(=O)Nc2ccc(Nc3cccnc3)cc2)c2ccccc21`, the “activity change, negative = toxicity” value is -6.76%.
Regarding `O=S(=O)(c1ccc(F)cc1)N1CC[C@@H]2[C@H]1c1cc(-c3ccc(F)cc3)ccc1N[C@@H]2CO`, the “activity change, negative = toxicity” value was -6.49%.
As for `CCC(=O)N1CC[C@@H]2[C@H](CO)Nc3ccc(-c4cccc(C#N)c4)cc3[C@@H]21`, the “activity change, negative = toxicity” value was 2.79%.
The figure for `O=C(OCc1ccccc1)N1CCCC2CC1c1ccccc12` (stereo not drawn) is 6.02%.
Regarding `CCCCN(C(=O)c1ccc2c(c1)NC(=O)CS2)c1ccccc1`, the “activity change, negative = toxicity” value was 4.51%.
For `C[C@H](NC(=O)[C@@H]1CCCN1C(=O)OC(C)(C)C)c1ccccc1`, the “activity change, negative = toxicity” value is 0.406%.
As for `CC1CCC(CN2CCN=C2Nc2ccccc2)CC1` (stereo not drawn), the “activity change, negative = toxicity” value was 5.22%.
Take `COc1ccc(-c2oc3ccc(-c4cc(OC)c(OC)c(OC)c4)cc3c2-c2ccc(OC)nc2)cc1`: the “activity change, negative = toxicity” value was -4.28%.
Under `COc1cc(-c2cnc3c(NC(C)=O)cc(-c4ccccc4CN(C)C)cn23)cc(OC)c1OC` stands 9.33%; under `O=C(C1CCCN(S(=O)(=O)c2cccnc2)C1)N1CCN(c2ccccn2)CC1` (stereo not drawn), -1.36%; under `CCC(C)CN1C(=O)CSCC1(C)C(=O)Nc1ccc2c(c1)OCCO2` (stereo not drawn), -3.44%.
Regarding `C[C@H](CO)N1C[C@H](C)[C@@H](CN(C)C(=O)CCCN(C)C)OCCCC[C@H](C)Oc2ccc(NC(=O)CCCN(C)C)cc2C1=O`, the “activity change, negative = toxicity” value is 5.67%.
Under `COc1cccc(-c2ccc(C3[C@@H]4CN(S(=O)(=O)c5cn(C)cn5)C[C@H]3N4)cc2)c1` (stereo partly drawn) stands 1.42% [at 21 µM].
